D3 antag – antagonists of human D3 dopamine receptor. max response, negative = inhibition, %. P35462. 360,000 compounds, 2.5% hits. D3R cells, DiscoveRx beta-arrestin luminescence, antagonist mode; hits give low values; in the data active = max response below about -50%; inconclusive = no clear call, values can overlap the other calls
Target sequence (P35462 whole entry, looked up): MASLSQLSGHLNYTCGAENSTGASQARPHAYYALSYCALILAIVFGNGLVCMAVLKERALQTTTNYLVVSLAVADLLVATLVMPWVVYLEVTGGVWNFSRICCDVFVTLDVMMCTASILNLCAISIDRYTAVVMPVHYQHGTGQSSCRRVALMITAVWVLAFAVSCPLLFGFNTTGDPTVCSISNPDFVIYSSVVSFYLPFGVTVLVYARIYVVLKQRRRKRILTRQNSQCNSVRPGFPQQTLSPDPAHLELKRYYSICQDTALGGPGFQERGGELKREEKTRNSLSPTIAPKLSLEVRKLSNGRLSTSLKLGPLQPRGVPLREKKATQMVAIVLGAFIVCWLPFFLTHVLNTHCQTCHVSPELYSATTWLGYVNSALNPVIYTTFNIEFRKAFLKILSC
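Cells plated overnight at 1500 cells/well, then exposed to library compounds with dopamine controls for 90 minutes at 37 degrees C. DiscoveRx reagent added for 30–60 minutes at room temperature; luminescence read, quantitative HTS format.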
ATXN2 expr inh – reduces ATXN2 reporter expression in HEK-293 cells. 360,000 compounds, 0.72% hits. AID 1745845. Potency, µM (series often up to 57 µM), usual class: inhibitors. HEK-293 ATXN2-luciferase reporter, luminescence, 24 h; also: nearly all actives have a fitted effect of over 55% in size
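ATXN2-luciferase reporter cells (luciferase flanked by upstream and downstream ATXN2 gene portions) were treated 24 h at 37 °C with compounds at up to 57 uM. SteadyGlo luminescence gave expression; GF-AFC fluorescence gave viability.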
ATXN viability – cell viability loss in ATXN counter-screen | Potency, µM (series often up to 56.7 µM), actives largely listed as cytotoxic | S2 cells (HEK-293 line with an ATXN2-luciferase reporter) viability, CellTiter-Fluor protease fluorescence, 24 h | 400,000 compounds, 0.49% hits; also: nearly all actives have a fitted effect of over 40% in size
D3 ag – D3 dopamine receptor (human) agonism. 410,000 compounds, 0.58% hits. D3R DiscoveRx beta-arrestin cells, luminescence, 90 min. AID 652048. P35462. max activation, %; in the data active = max activation above about 30%
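Cells at 1500/well, incubated overnight, then treated with pinned compounds (dopamine as control) for 90 min at 37 degrees C. DiscoveRx reagent added for 30 - 60 minutes at room temperature; luminescence read.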
a7 integrin act – activators of alpha7 integrin expression for muscular dystrophy. alpha7betagal myoblasts, beta-gal FDG fluorescence, 48 h. Potency, µM (series often up to 38.3 µM), usual class: activators. 350,000 compounds, 0.064% hits. AID 624291; also: nearly all actives have a fitted effect of over 60% in size
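Alpha7betagal+/- myoblasts (passage 13) were plated 16-24 hr, then exposed to compounds (1:260 dilution of DMSO stock) for 48 hours at 37C. After MPER lysis, β-galactosidase reporter activity was read as FDG fluorescence (ex 480/em 540) after 30 minutes.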
IL1B secr inh – blocks inflammasome-driven IL-1 beta release | 360,000 compounds, 4.7% hits | THP-1 LPS/ATP IL-1B secretion, AlphaLISA, 16 h; hits give low values | activity change, % at 57.5 µM; in the data active = activity change below about -50%; inconclusive = mostly about -30% to -49%
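Secreted IL-1B measured by AlphaLISA bead assay after 16 h compound exposure of THP-1 cells; compounds (final up to 57.5 uM) added 1 h before LPS (250 ng/mL) and ATP (1.25 mM) stimulation; lower signal means less secretion.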
A number is an active result; . = inactive; ? = inconclusive; / = no result given; ! = a repeat was not active; [ ] = remark or other dose. This is a sample that favours compounds with a hit; in the whole collection about 7% have one here. Unless noted, calls follow the shape of the dose curve; as a rule, active = well fitted curve in the direction sought with a large enough effect; inconclusive = small, poorly fitted or top-dose-only effect, or another doubt; inactive = no such curve, though single readings can be large; an effect the other way counts as inactive or inconclusive.

SMILES	D3 antag	ATXN2 expr inh	ATXN viability	D3 ag	a7 integrin act	IL1B secr inh
CCNC(=S)N1CCN(c2nc(-c3ccc(F)cc3)cs2)CC1	.	?	.	.	.	.
CCn1cc(Cl)c(C(=O)Nc2cccc(C(F)(F)F)c2)n1	.	.	.	.	.	-64
N=C(N)c1ccc(N=Nc2c(O)ccc3c2[nH]c2ccccc23)cc1	.	?	?	.	.	-97
Cc1cc(C)cc(NC(=O)Cn2cc(C=O)c3ccccc32)c1	.	.	/	.	.	.
COc1cc(CNc2ccc3[nH]c(=O)[nH]c3c2)cc(Cl)c1OCc1ccc(F)cc1	/	?	?	.	/	/
O=c1c2ccccc2nc(/C=C/c2ccccc2)n1CCc1ccccc1	.	.	.	.	.	.
COC(CN(C(=O)CCl)C(C(=O)NC1CCCC(C)C1C)c1ccc(C)cc1)OC (stereo not given)	.	.	?	.	.	-100
CCCCN(CCCC)C(=S)NC(=O)C(C)(C)C	.	.	.	.	.	.
CCCCCn1c(=N)n(CC(O)COc2ccccc2OC)c2ccccc21 (stereo not given)	?	28µM!	28µM	.	.	-59
CCOC(=O)c1cnc(Nc2nc3ccccc3o2)nc1CSC(=S)N(CC)CC	-60.3	.	.	.	.	.
CCc1ccc(NC(=O)CSc2nnc(C3CC3)n2CC2CCCO2)cc1 (stereo not given)	.	.	.	.	.	.
CC(=O)Oc1c(C)c(=O)n(C)c2ccccc12	.	.	.	.	.	-89
COc1ccc(C2C3=C(CCCC3=O)Nc3ccc4ncccc4c32)cc1OC (stereo not given)	.	.	?	.	.	.
CC1=NOC(=O)/C1=C\c1ccc(-c2ccc(Br)cc2)o1	.	.[11.3 µM]	?	.	.	-99
Fc1cccc(CN2CCSCC2)c1	.	.	.	.	.	.
CC(C)(C)c1ccc(S(=O)(=O)NNC(=O)C2CCN(Cc3cccc(F)c3)CC2)cc1	.	.	.	.	.	-54
CCN(C(=O)COc1ccc(C(C)=O)cc1)c1cccc2ccccc12	-72.1	.	.	.	.	?
CC1Cc2ccccc2N1C(=O)CN(C)CC(=O)Nc1cccc(F)c1 (stereo not given)	.	/	.	.	.	.
Cc1cccc(NC(=O)c2oc3ccc(S(=O)(=O)N4CCOCC4)cc3c2C)c1C	.	.	.	41.2	.	.
CN(C)c1ccc(/C=N/NC(=O)c2ccco2)cc1	.	.	?	.	.	.
O=C(c1cc(COc2ccc(F)cc2Cl)on1)N1CCCC(c2ccccc2)C1 (stereo not given)	.	.	.	.	.	-63.8
CCCCn1c2ccc(F)cc2c2nnc(SCCN(CC)CC)nc21	/	.	.	.	/	/
Cc1ccc(NC(=O)c2oc3ccccc3c2NC(=O)Cc2ccccc2)cc1	/	.	.	.	/	/
COc1cc(-c2cc(C(=O)Nc3cccc(C(C)=O)c3)c3ccccc3n2)cc(OC)c1OC	.	.	.	.	.	.
NCCNC(=O)c1c(O)c2cccc3c2n(c1=O)CCC3	.	.	.	.	.	-92
SMILES	D3 antag	ATXN2 expr inh	ATXN viability	D3 ag	a7 integrin act	IL1B secr inh
Cc1cccc(N2CCN(C(=O)C(C)C)CC2)c1C	.	.	.	.	.	.
O=[N+]([O-])c1ccccc1S(=O)(=O)Oc1ccccc1/C=N/n1cnnc1	.	.	.	.	.	.
Cc1nnc(Sc2nc3ccccc3o2)c2ccccc12	-68	.	.	.	.	-99
CCCNC(=O)CSc1nc(COc2ccccc2)nc2ccccc12	.	.	.	.	.	-67
NC(=O)CC(NC(=O)Cc1cccc2ccccc12)c1ccc(N2CCN(c3ccccc3)CC2)c([N+](=O)[O-])c1 (stereo not given)	.	.	.	.	.	.
CCCNC(=O)NS(=O)(=O)c1cnccc1Sc1ccc(Cl)c(Cl)c1	-53	.	.	.	.	.
O=S(=O)(c1ccc(Br)cc1)c1cnc2ccccc2n1	.	.	.	.	.	-101
O=C(NN=Cc1ccc2c(c1)CCC2)c1cccc([N+](=O)[O-])c1	.	/	?	.	.	.
CCOc1cc(/C=N/n2cnnc2)cc(Br)c1O	.	.	.	.	.	.
COc1cccc(-c2cc3nc(NCc4cccnc4)n(C)c(=O)c3s2)c1	.	.	.	.	/	.
Clc1ccc(/C=C\c2nccc3c2[nH]c2ccccc23)cc1	.	.	/	.	.	.
CCOc1ccccc1NC(=O)Cc1c(F)cccc1Cl	.	.	.	.	.	.
COc1ccc(CNC(=O)CN2C(=O)c3ccc([N+](=O)[O-])cc3C2=O)cc1	.	.	.	31	?	.
CON(C)C(=O)CC(CN(Cc1ccccc1)C(=O)OC(C)(C)C)c1ccc(Cl)cc1 (stereo not given)	?	.	?	.	.	-61
CC(=O)c1cccc(NC(=O)COC(=O)c2ccc(S(C)(=O)=O)c([N+](=O)[O-])c2)c1	?	.	.	.	.	-89
O=C(NC1CCCCCC1)C1CCN(C(=O)N2CCOc3ccc(Cl)cc32)CC1	/	.	.	.	/	/
CC1(C)OC(=O)C(=CNc2ccccn2)C(=O)O1	.	.	.	.	.	/
CCc1nnc(NC(=O)CSc2nnc(-c3ccco3)o2)s1	.	.	.	.	.	.
CCOc1ccc(CCN2C(=O)C(=O)N([C@@H](Cc3ccc(O)cc3)CN3CCC[C@H]3CN3C(=O)C(=O)NC[C@@H]3Cc3ccc(O)cc3)C[C@@H]2Cc2ccccc2)cc1	.	.	.	.	/	.
Cc1cc(C)cc(Cn2ncc(Cl)c(Cl)c2=O)c1	-59	?	?	.	.	-120
O=[N+]([O-])c1ccc(N2CCOCC2)cc1O	.	.	?	.	.	.
CC(C)c1[nH]nc2c1C(C1C=CCCC1)C(C#N)=C(N)O2 (stereo not given)	.	/	?	.	.	-88
Cc1ccc2c(CC(=O)Nc3nnc(C(C)C)s3)coc2c1C	/	.	.	.	/	/
COc1ccc([C@H]2C[C@@H](n3cc(C4CC4)nn3)[C@H](O)CN2CC2CCCCC2)cc1	.	?	?	.	.	-55
C[C@@]12C(=O)Nc3ccc(F)cc3C(=O)N1[C@H]1c3ccccc3OC[C@@H]1[C@@H]2c1ccccc1	.	.	.	.	.	?
CC(C)OP(=O)(c1ccc(N(C)C)cc1)C(Nc1ccccc1)c1cccnc1 (stereo not given)	.	.	.	.	.	.
COc1ccc(C2c3ccc(O)cc3Oc3ncn(CCN4CCOCC4)c(=N)c32)cc1OC (stereo not given)	.	.	.	.	.	?
Cc1ccccc1NC1=CC(=O)CC(C)(C)C1	.	.	.	.	.	.
CC(C)c1cc(Cn2c3ccccc3c(=O)n2C(C)Cn2cc(COc3ccccc3)nn2)on1 (stereo not given)	.	/	/	.	/	.

From PubChem BioAssay
